A selection: hits, their analogues and other compounds. The true share with any hit is near 4.7%.
HTT-AS promoter – activators of huntingtin-antisense promoter activity. AID 1508624. actives 0.24% (n = 48,000). HEK293 HTT-AS promoter firefly luciferase reporter, 24 h; response scale: percent change from vehicle, -100% = no light. Potency, µM (doses to about 57.5 µM), for inactives: at the highest dose activity change, positive = activation, actives largely listed as activators; note: potency is the fitted concentration of half-maximal effect; nearly all actives have a fitted effect of over 55% in size
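Luminescence was read after Dual-Glo reagent and a 10 min room-temperature incubation. Values were normalized to vehicle (0% activity) and zero RLU (-100% activity). Reporter HEK293 cells had been exposed to compounds (up to 57.5 uM final) for 24 h.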
GALC G270D up – enhancers of human galactocerebrosidase G270D mutant activity in cells; 145M-Twi-hGALC-G270D cells (Twitcher mouse brain line with human GALC G270D), HMU-beta-Gal fluorescence, 48 h; actives 0.1% (n = 45,000); Potency, µM (titrated, usually from 57.5 µM), actives largely listed as activators; note: potency is the fitted concentration of half-maximal effect; 0% is about no effect; nearly all actives have a fitted effect of over 65% in size
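Fluorogenic HMU-b-Gal hydrolysis (0.1 mM final, pH 5.2 citrate-phosphate with 1 mg/mL sodium taurocholate; carbonate stop buffer) measures mutant GALC activity after compound treatment of live 145M-Twi Twitcher brain cells stably carrying human GALC-G270D, with wild-type GALC line alongside; activation sought.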
FH mod – Identification of activators of human fumarate hydratase by quantitative high-throughput screening; Fumarate hydratase, mitochondrial (Homo sapiens), P07954; FH coupled MDH/diaphorase resazurin fluorescence, 15 min; Potency, µM (doses to about 79.9 µM), inactives show at the highest dose activity change, negative = inhibition, actives largely listed as inhibitors; actives 0.22% (n = 54,000); note: potency is the fitted concentration of half-maximal effect; % is set by controls: 0 for no effect and ±100 for the full control effect; the screen sought activators but most active calls are inhibition curves; nearly all actives have a fitted effect of over 45% in size
Target sequence (P07954 whole entry, looked up): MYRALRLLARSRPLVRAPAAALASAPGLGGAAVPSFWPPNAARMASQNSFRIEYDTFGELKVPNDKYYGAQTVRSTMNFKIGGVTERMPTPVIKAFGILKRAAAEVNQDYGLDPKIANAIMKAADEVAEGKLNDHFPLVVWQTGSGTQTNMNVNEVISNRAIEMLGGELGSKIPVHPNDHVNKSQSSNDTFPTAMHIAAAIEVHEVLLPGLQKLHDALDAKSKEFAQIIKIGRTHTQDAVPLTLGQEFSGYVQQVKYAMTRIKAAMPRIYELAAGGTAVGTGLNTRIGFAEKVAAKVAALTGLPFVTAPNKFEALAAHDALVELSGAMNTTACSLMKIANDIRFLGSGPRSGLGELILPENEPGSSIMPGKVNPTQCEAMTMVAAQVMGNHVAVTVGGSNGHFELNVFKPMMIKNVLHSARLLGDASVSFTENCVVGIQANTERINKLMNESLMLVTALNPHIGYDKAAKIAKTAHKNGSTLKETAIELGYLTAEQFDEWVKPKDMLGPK
DRV1 agonist – agonists of human resolvin D1 receptor DRV1 (GPR32) | actives 2.5% (n = 48,000) | activation, % at 76.9 µM | AID 1346428 | CHO-K1 GPR32 beta-arrestin PathHunter luminescence, 90 min; zero percent set by DMSO-only wells;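 active = activation of at least 60% and not above a set upper limit, about 1 call in 100 departs from these limits; inconclusive = activation of 40% to 60%, or above that upper limit; inactive = activation under 40%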; note: 0% is about no effect
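Agonism was scored as beta-arrestin recruitment to ProLink-fused GPR32 in stably transfected CHO-K1 cells, giving a chemiluminescent beta-Gal signal; compounds were incubated 90 min at 37 °C.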
HTT promoter inh – inhibits huntingtin promoter activity | HEK293 HTT promoter firefly luciferase reporter, 24 h | actives 0.93% (n = 48,000) | Potency, µM (highest dose often 57.5 µM), for the others: at the highest dose activity change, negative = inhibition, most hits filed as inhibitors; note: potency is the fitted concentration of half-maximal effect; nearly all actives have a fitted effect of over 50% in size
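Luminescence was read after Dual-Glo reagent and a 10 min room-temperature incubation. Values were normalized to vehicle (0% activity) and zero RLU (-100% activity). Reporter HEK293 cells had been exposed to compounds (up to 57.5 uM final) for 24 h.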
NTMT1 inh – blocks human N-terminal methyltransferase 1 activity. Q9BV86. AID 1645870. Potency, µM (top dose mostly 114 µM), for the others: at the top dose activity change, negative = inhibition, actives largely listed as inhibitors. actives 2.5% (n = 59,000). NTMT1 MTase-Glo SAH luminescence, purified enzyme;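 note: potency is the fitted concentration of half-maximal effect; plate controls were DMSO vehicle for no effect and no enzyme for full effect; nearly all actives have a fitted effect of over 65% in size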
Target sequence (Q9BV86 whole entry, looked up): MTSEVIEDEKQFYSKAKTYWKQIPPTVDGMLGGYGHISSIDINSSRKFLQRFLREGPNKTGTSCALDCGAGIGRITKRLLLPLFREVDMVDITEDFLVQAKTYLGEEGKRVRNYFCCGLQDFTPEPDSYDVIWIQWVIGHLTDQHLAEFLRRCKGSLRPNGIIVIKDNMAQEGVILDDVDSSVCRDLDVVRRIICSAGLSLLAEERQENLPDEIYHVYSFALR
* = called active by the depositor; i = inactive; ? = inconclusive; nt = no result shown; ! = not confirmed by another sample; [ ] = remark or other dose. Unless noted, calls come from the whole dose curve; as a rule, active = well fitted curve in the direction sought with a large enough effect; inconclusive = small, poorly fitted or top-dose-only effect, or another doubt; inactive = no such curve, though single readings can be large; an effect the other way counts as inactive or inconclusive.

SMILES	HTT-AS promoter	GALC G270D up	FH mod	DRV1 agonist	HTT promoter inh	NTMT1 inh
Cc1noc2ncnc(N3CCN(c4cccc(C(F)(F)F)c4)CC3)c12	-45.1%	i	-0.4%	9.4	?	7.5%
COc1cccc(C(=O)Nc2cccc(-c3nc4ncccn4c3C)c2)c1	5.6%	?	-12.7%	61.5*	3.4%	-6.1%
CSc1ncc(C(=O)N2CCN(c3ccc(Cl)cc3)CC2)c(C)n1	-16.5%	i	-15.7%	-4.8	-1.1%	-12.4%
Cc1ccc(NC(=O)COc2ccc(-c3nn(C)c(=O)c4ccccc34)cc2)cc1	-35.9%	i	-20.1%	25.8	?	-14.1%
Cn1nnnc1Sc1ncnc2scc(-c3ccc4c(c3)OCO4)c12	nt	nt	nt	nt	nt	89.1µM*
Cc1cc(C(=O)N2CCN(c3ccccc3F)CC2)c2c(C)nn(-c3ccccc3)c2n1	-33.6%	i	-15.0%	-19.6	?	24.5%
CCC1C(=O)N(C)c2cnc(Nc3ccc(C(=O)NC4CCC(N5CCN(CC6CC6)CC5)CC4)cc3OC)nc2N1C(C)C (stereo not given)	nt	nt	2.3%	nt	nt	?
O=C(CCNS(=O)(=O)c1ccc2c(c1)CCN2C(=O)C1CC1)N1CCN(c2ccccc2F)CC1	?	i	-8.9%	70.6*	-43.1%	17.5%
Cc1c2cnn(-c3ccccc3)c(=O)c2c(C)n1CC(=O)N1CCN(c2ccc(F)cc2)CC1	-34.2%	i	-5.9%	-0.5	?	?
C[C@@H](NC(=O)/C(C#N)=C/c1ccc(O)c(O)c1)c1ccccc1	nt	nt	nt	-23.3	nt	nt
COc1ccc(-c2nsc(NC(=O)c3ccccc3Br)n2)cc1	?	i	-21.4%	19.9	32.0%	-3.0%
COc1ccc(NS(=O)(=O)c2ccc(NC(=O)N3CCCC3)cc2)cc1	-22.1%	i	-4.5%	36.9	?	-5.6%
COc1ccccc1-c1cc(C(=O)Nc2c(C)nn(Cc3ccc(Cl)cc3)c2C)no1	nt	nt	nt	72.3*	nt	nt
COc1cccc(CNC(=O)C2CCCN(S(=O)(=O)N(C)c3ccc(F)cc3)C2)c1OC (stereo not given)	-90.5%	i	3.0%	6.3	25.1µM*	2.0%
Cc1cc(C)c(NS(=O)(=O)c2ccc3c(c2)NC(=O)CCS3)c(C)c1	-23.0%	i	-23.6%	83.2*	-26.1%	-4.8%
COc1ccc(-c2noc(-c3cccnc3NCc3ccco3)n2)cc1	11.2µM*	i	-29.1%	-9.4	69.6%	-2.3%
CCOc1ccccc1NC(=O)c1c(NCc2ccc(C)o2)sc2c1CCC(C)C2 (stereo not given)	9.0%	i	-33.4%	10.5	-3.1%	-13.9%
COc1ccc(OC)c(C(=O)Nc2nc(-c3ccccc3)cs2)c1	nt	nt	nt	nt	nt	14.6%
Cn1cc(C2=C(c3c4n(c5ccccc35)CCC(CN)C4)C(=O)NC2=O)c2ccccc21 (stereo not given)	24.1%	nt	-6.7%[53.3 µM]	nt	?	39.8µM*!
CCn1c2ccccc2c2cc(CN3CCN(Cc4ccc(Cl)cc4)CC3)ccc21	-30.5%	i	?	-24.0	-25.6%	?
O=C(Nc1ccc(Br)cc1)C1CCCN1S(=O)(=O)c1ccc(F)cc1 (stereo not given)	-42.1%	i	-12.4%	-4.4	35.5µM*	-20.0%
CCN1CCN(Cc2ccc(-c3cc4c(N[C@H](C)c5ccccc5)ncnc4[nH]3)cc2)CC1	-37.8%	nt	-6.5%[53.3 µM]	nt	?	22.4µM*
O=C(Nc1ncc(Cc2ccc(C(F)(F)F)cc2)s1)c1ccc(-c2cccnc2)o1	nt	nt	nt	nt	nt	-7.0%
Cc1ccc2ncc(C(=O)Nc3cccc(C(F)(F)F)c3)c(=O)n2c1	-9.8%	i	-13.6%	-6.6	-2.6%	2.1%
COc1cc(CN(C(=O)COc2ccc(Br)cc2)c2ccccn2)cc(OC)c1OC	-34.3%	i	-3.1%	-0.4	31.6µM*	?
SMILES	HTT-AS promoter	GALC G270D up	FH mod	DRV1 agonist	HTT promoter inh	NTMT1 inh
CC(C)c1ccccc1-c1ncc(F)c(NCc2ccc(-c3ccn[nH]3)cc2)n1	nt	nt	nt	nt	nt	8.2%
CNCc1ccccc1	-2.8%	i	-1.3%[53.3 µM]	-2.2	8.7%	56.2µM*
COc1cccc(CN(C(=O)c2oc3cc(C)ccc3c2C)C2CCS(=O)(=O)C2)c1 (stereo not given)	-13.1%	i	31.6µM*	-30.1	-10.4%	4.4%
O=C1c2c(O)ccc(O)c2C(=O)c2c(NCCNCCO)ccc(NCCNCCO)c21	-63.7%	i	?	-33.9	?	28.2µM*!
CCC[C@@H](NC(=O)N1C(=O)C(CC)(CC)[C@@H]1Oc1ccc(C(=O)N2CCN(C)CC2)cc1)c1ccc2c(c1)OCO2	nt	nt	-27.2%	nt	nt	0.3%[57.5 µM]
Cc1ccc(OCCn2c(CCNC(=O)c3ccccc3[N+](=O)[O-])nc3ccccc32)cc1	nt	nt	nt	nt	nt	2.3%
CCOC(=O)Cc1ccc(NC(=O)n2ncc3cc(Cl)ccc32)cc1	-91.3%	i	?	7.6	0.251µM*	-18.7%
Cc1ccc(C2C=C(c3ccc(Cl)cc3)Nc3nc(NS(=O)(=O)c4ccccc4)nn32)cc1 (stereo not given)	-16.6%	i	-13.3%	73.0*	-11.2%	2.7%
Cc1cc(C)cc(NC(=O)N2CCC(N3CCCCC3)CC2)c1	4.9%	i	-6.0%	6.0	17.0%	89.1µM*
CCCc1cc(=O)[nH]c(Nc2cc(Cl)cc(Cl)c2)n1	nt	nt	nt	98.5*	nt	nt
O=C(Nc1nc(-c2ccc(Br)cc2)ns1)c1ccccc1F	-7.4%	i	0.0%	60.3*	-8.7%	2.0%
CC(C)(O)CNc1nc(Nc2ccnc(C(F)(F)F)c2)nc(-c2cccc(C(F)(F)F)n2)n1	nt	nt	3.7%[53.3 µM]	nt	nt	?
CC1=C(C(=O)OC2CCCC2)C(c2cccc(Cl)c2Cl)CC(=O)N1 (stereo not given)	-37.2%	i	-13.8%	83.1*	?	9.6%
CCOc1ccc(NC(=O)Cn2nnc(C(=O)NCCc3ccccc3)c2N)cc1	-16.2%	i	-7.0%	87.7*	-26.9%	-8.1%
COc1ccccc1Nc1nn2c(=O)c3ccc(C(=O)NC4CCCCC4)cc3nc2s1	-21.6%	i	0.5%	13.3	-11.7%	16.5%
CCNC(=O)Nc1ccc(-c2nc3c(c(N4CCOC[C@@H]4C)n2)CCN(C2COC2)C3)cc1	nt	nt	nt	nt	nt	2.4%
Cc1cnc(-c2ccccc2OC(C)C)nc1NCc1ccc(-n2ccnn2)cc1	nt	nt	nt	nt	nt	-0.4%[57.5 µM]
Cc1ccc(Cn2c(C)c3cnn(CC(=O)N4CCN(c5ccc(F)cc5)CC4)c(=O)c3c2C)cc1	-85.5%	i	-26.0%	-0.2	14.1µM*	?
